Assay results reported in PubChem BioAssay (NCI).
The panel holds about 83,000 compounds, 20% with a hit somewhere; the sample as a whole holds those more often.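 Percent growth is the endpoint: 0 to 100 indicates growth inhibition (40 means 60% inhibition), 0 means no net growth, and negative values indicate cell death.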 Unmarked numbers belong to inactive results. Active and inactive are the calls of the source. Rule for the calls: active = growth percent below 10; inactive = the rest.

What follows are compounds tested on SF-295 CNS (assay: NCI-60 one-dose screen, 48 h (100 = growth as untreated, 0 = no growth, -100 = all killed)). Conditions: 10 µM unless noted.

Which growth does the source give for N#C/C(=C\c1ccc(Br)cc1)n1nnc2cccc(F)c21 here?
The growth was 55.4%.

With COc1cc2oc(-c3cccc(C(=O)Nc4ccc(Cl)cc4)c3)cc(=O)c2c(OC)c1OC as the compound, how does the growth read?
The growth was -41.6% (active).

With CS(=O)(=O)c1ccc(-c2cc(-c3nnc(SCC(=O)Nc4ccc(C(=O)/C=C/c5ccc(Cl)cc5)cc4)n3-c3ccccc3)c3ccccc3n2)cc1 as the compound, how does the growth read?
The growth was 96%.

COc1ccccc1OCC(=O)N1CCCCCC1 was tested. Which growth did it give?
Its growth is 106%.

Which growth does the source give for NC(=O)c1cccc(-n2ccc3cc(NC(=O)Nc4cc(C(F)(F)F)cc(C(F)(F)F)c4)ccc32)n1 here?
Its growth is 18.5%.

Which growth does the source give for COc1cc2nc(-c3ccc(C(F)(F)F)cc3)cc(OCCCN3CCCCC3)c2cc1OC here?
Its growth is -46.8% (active).

For COc1ccc2c(Nc3ccc(NS(C)(=O)=O)cc3)c3ccccc3nc2c1, which growth is on record?
The growth was -27.9% (active).

How did the growth turn out when C=CCn1c(SCC(=O)Nc2ccc(C(=O)/C=C/c3cc(OC)c(OC)c(OC)c3)cc2)nnc1-c1cc(-c2ccc(S(C)(=O)=O)cc2)nc2ccccc12 was run?
The growth was 97.4%.

Which growth does the source give for CN(C)c1ccc(-c2c(C#N)c(N)n3nc(N)c(C#N)c3c2C#N)cc1 here?
The growth was 104%.

CCCCCN1C=C/C(=C\C(=O)N(C)c2cccc3ccccc23)c2ccccc21 was tested. Which growth did it give?
The growth was 97.7%.

How did the growth turn out when CCCCCOc1ccc(/C=N/Nc2cc(C)nc3ccc(Br)cc23)cc1 was run?
Its growth is -84.8% (active).

Which growth does the source give for COc1cccc(C(Cc2ccccc2)Nc2ccccc2)c1OC (stereo not drawn) here?
Its growth is 99.6%.

Cc1ccc(Nc2cc(=S)nc(N)[nH]2)cc1C was tested. Which growth did it give?
The growth was 98.6%.

How did the growth turn out when O=S(=O)(O)c1cc(O)c2c(N=Nc3ccc(Nc4ccccc4)c4c(S(=O)(=O)O)cccc34)cc(S(=O)(=O)O)cc2c1 was run?
The growth was 105%.

For COc1cc2c(cc1[N+](=O)[O-])-c1ccc([N+](=O)[O-])cc1/C2=N\O, which growth is on record?
Its growth is 77.2%.

Which growth does the source give for CS(=O)(=O)OCCN(CCOS(C)(=O)=O)c1ccc(/C=N/Nc2ccc([N+](=O)[O-])cc2[N+](=O)[O-])cc1 here?
Its growth is 79.2%.

How did the growth turn out when COc1cc2c(cc1[N+](=O)[O-])-c1ccc([N+](=O)[O-])cc1/C2=N/NC(N)=S was run?
The growth was 43.6%.

CN(C)C(C(N)=O)c1ccc(Cl)cc1 (stereo not drawn) was tested. Which growth did it give?
Its growth is 100%.

With CC(C)(C)OC(=O)N1CCN(c2ccc(N)cc2)C(=O)C1 as the compound, how does the growth read?
Its growth is 98.2%.

How did the growth turn out when CC(=O)OCC(=O)C1(O)C(C)CC2C3C=C(C)C4=Cc5c(cnn5-c5ccccc5)CC4(C)C3C(O)CC21C (stereo not drawn) was run?
Its growth is -51.1% (active).

Cc1ccc(C2C3CC4CCCCC4N3[C@@]3(C(=O)Nc4cc(Cl)ccc43)C2C(=O)c2nc3ccccc3[nH]2)cc1 (stereo partly drawn) was tested. Which growth did it give?
Its growth is 27.9%.

With COc1ccc(-n2cc(-c3cc(OC)c(OC)c(OC)c3)n(C(C)=O)c2=O)cc1 as the compound, how does the growth read?
Its growth is 82.1%.

Which growth does the source give for C=C(C)[C@@H]1CC[C@]2(C(=O)N3CCN(C)CC3)CC[C@]3(C)[C@H](CC[C@@H]4[C@@]5(C)CCC(=O)C(C)(C)[C@@H]5CC[C@]43C)[C@@H]12 here?
The growth was 103%.

For NC(=S)N/N=C(/c1ccccc1)c1ccccc1N, which growth is on record?
Its growth is 82.5%.

With COc1ccc(C(=O)c2cc(C)c(OC)c(C)c2)c(OC)c1N(C(=O)C(Cl)Cl)C(=O)C(Cl)Cl as the compound, how does the growth read?
Its growth is 7.31% (active).

How did the growth turn out when c1ccc(-c2nn(-c3ccccc3)[n+](-c3ccccc3-c3ccccc3)n2)cc1 was run?
The growth was 3.4% (active).

COc1ccc2c(c1)OC13Oc4cc(OC)ccc4C=C1CCCC3=C2 was tested. Which growth did it give?
The growth was 78.6%.

How did the growth turn out when CC(O)(CO)c1ccccc1 (stereo not drawn) was run?
The growth was 98.6%.

How did the growth turn out when O=C(Nc1nc(-c2ccccc2Cl)cs1)c1cc(-c2ccccc2)nc2ccc(Cl)cc12 was run?
Its growth is 81.1%.

Which growth does the source give for COC(=O)N[C@H]1CCc2cc(OC)c(OC)c(OC)c2-c2ccc(SC)c(=O)cc21 here?
The growth was 7.65% (active).

With CCCCCCN(C)Cc1ccc(OCCOc2ccc(CN(C)CCCCCC)cc2)cc1 as the compound, how does the growth read?
The growth was -51.9% (active).

Which growth does the source give for CCOC(=O)N1CCc2c(sc3nc4nc[nH]n4c(=O)c23)C1 here?
The growth was 103%.

With CCOC(=O)c1c(C)nc2c(c1N)C(=O)C(=O)N2Cc1ccc(C(F)(F)F)cc1 as the compound, how does the growth read?
The growth was 81%.

For CC(=O)c1cccc(NS(=O)(=O)c2cccc(C(=O)Nc3ccc(Br)cc3)c2)c1, which growth is on record?
The growth was 27.3% [25 µM].

With COc1ccccc1C(C[N+](=O)[O-])c1c(-c2ccccc2)[nH]c2cc(C)ccc12 (stereo not drawn) as the compound, how does the growth read?
Its growth is 54.1%.

For CC(C)Cc1ccc(C(C)C(=O)NCc2c[nH]c3ccc(Cl)cc23)cc1 (stereo not drawn), which growth is on record?
The growth was 88.3%.

With CCCC1C(C(=O)OCC)=C(N)Oc2cc(O)ccc21 (stereo not drawn) as the compound, how does the growth read?
Its growth is 102%.

How did the growth turn out when Cc1ccc(C(=O)Nc2ccccc2C(=O)N/N=C(\c2ccccc2)c2ccccn2)cc1 was run?
The growth was 23%.
